Source: ChEMBL document CHEMBL4888484, “Replenishing the malaria drug discovery pipeline: Screening and hit evaluation of the MMV Hit Generation Library 1 (HGL1) against asexual blood stage Plasmodium falciparum ,using a nano luciferase reporter read-out” (2022)
In all, about 150,000 compounds went through this assay and about 540 (0.36%) showed an effect of 50% or more. Many of the other results were omitted from the sample, so strong results are more common in it than they were.

Each compound was assayed on Plasmodium falciparum (assay: Primary screen in NF54 nanoGlo assay, in single point, at 2uM, 72h; a lower Z score goes with more inhibition). Settings: timepoint 72 hour.
Format: functional, Erythrocyte

SMILES	% Inhibition [%]	Z score
Cc1cc(C)nc(NCCC[C@H]2CCCCO2)n1	54	0.94
CCOC(=O)c1c(-c2ccccc2)n(C)c2cc(-c3cccnc3)c(O)cc12	9	-1.7
CC(C(=O)Nc1nccs1)N1CCCC(c2ccn[nH]2)C1 (centres undefined)	50	-9.08
CC(=O)N1CCN(C(=O)NCc2cc(F)ccc2C)C[C@@H](O)C1	-9	0.8
O=C([C@@H]1CCCN1C1CC1)N1CCC2(CC1)OCCc1ccccc12	-14	1.46
C[C@H](OC(=O)CNC(=O)OC(C)(C)C)C(=O)N1CCCCCC1	-12	1.29
COc1cccc([C@H]2CC(O)=Nc3c2ncn3-c2cccnc2)c1OC(C)C	28	-3.13
Oc1ccccc1CNc1cccc2c[nH]nc12	-4	0.68
CCN(CC)Cc1cnc2c(C(=O)N(C)C3Cc4ccccc4C3)cnn2c1	-6	0.83
CC(C)(C)OC(=O)C1C[C@@H](N)[C@@H](n2cc(C(C)(C)C)nn2)C1 (some centres undefined)	-7	1.24
c1ccc(C2(c3ccccc3)O[C@@H](c3cccnc3)Nc3ccccc32)cc1	-4	0.54
CCn1nnc2cc(C(=O)N3CCN(C(c4ccccc4)c4ccccc4)CC3)ccc21	32	-3.63
Nc1nc(C2CC(N)C2)cc(N2CCC(Oc3ccccc3Cl)CC2)n1 (centres undefined)	50	-7.79
Cc1ccc2nc(-c3cnoc3C)cn2c1	0	0.04
CCOC(=O)N1CCC(n2ccnc2-c2nccn2C(C)C)CC1	-11	1.32
CN1C(=O)CCC12CCN(S(=O)(=O)Cc1ccc(Cl)cc1F)CC2	-3	0.59
COc1ccc(OC)c(-n2c(-c3ccccc3)cc(C(=O)N3CCN(Cc4ccccc4)CC3)c2C)c1	-8	1.09
Cc1ccsc1-c1noc([C@@H]2COCCN2C)n1	87	-14.98
CCc1nn(C)cc1NC(=O)N1CCN(C(=O)c2ccc(F)cc2)CC1	5	-0.74

SMILES	% Inhibition [%]	Z score
CCn1cc(C#N)c(=O)c2cc(F)c(N3CCN(Cc4ccccc4)CC3)cc21	68	-7.22
Cc1nn(C)c2nc(OCC(=O)NC(C)(C)C)cc(C(F)(F)F)c12	-8	0.92
CCC(=O)Nc1cc(NC(=O)N(CC)CC2CCOCC2)ccc1OC	-8	1.44
Cc1ccccc1Cn1cnc2c1c(=O)n(C1CCCC1)c(=O)n2-c1ccccc1	-7	0.85
CC[C@H](C)N(CC(=O)N(CCOC)Cc1cccn1Cc1ccccc1)C(=O)c1ccco1	-8	1.33
Cc1c(C(=O)NC2CCN(c3ccc(=O)n(C)n3)CC2)cc(-c2ccc(F)cc2)n1C	-5	0.6
COc1ccc(OC)c([C@@H]2CCCN2c2nnc(-c3ccccn3)s2)c1	-13	2.07
Cc1cccnc1CCNC(=O)N(C)[C@@H](C)c1ccncn1	-6	1.12
CNC(=O)[C@H](CNC(=O)c1ccc(=O)[nH]n1)Cc1ccc(F)cc1C	-8	1.4
N#Cc1ccccc1OCCN1CCS(=O)(=O)CC1	-3	0.38
c1ccc2c[n+](Cc3ccc4ccccc4n3)ccc2c1	59	-7.39
CC(CCc1cccn1C)NC(=O)NC1CCN(c2cnn(C)c2)C1 (centres undefined)	-1	0.08
CN1CCC(N(C)CC(NCC2CCC=CO2)c2ccccc2)CC1 (centres undefined)	-4	0.49
CC(=O)c1ccc(NC(=O)c2cc3n(n2)CCCO3)cc1	-7	1.13
NC(=NCc1csc2ccccc12)N1CCN(c2nccs2)CC1	5	-0.56
COc1ccc(Cl)cc1CNCCN(C)C	-7	0.59
Nc1nc(-c2ccccc2)c2cc3c(nn12)C[C@H](c1ccc(F)cc1)CC3=O	57	0.5
CCn1cncc1CNC1CCN(c2ccc3c(c2)CCC3)CC1	-14	1.42
c1csc([C@@H]2CN(c3ncnc4sccc34)CCO2)n1	5	-0.74

SMILES	% Inhibition [%]	Z score
Cn1ccnc1CN(Cc1cccnc1)C1CCCCCC1	2	-0.44
CC(C)Oc1ccccc1[C@H]1Nc2ccccc2C(c2ccccc2)(c2ccccc2)O1	-1	0.21
CCN1CC(=O)N[C@H]2CN(C(=O)c3cnn(CC)c3C)CC[C@@H]2OCc2cccc(c2)Oc2cc(OC(C)C)cc(c2)C1=O	-5	0.73
Cc1nc2cc(NC(=O)c3ccccn3)ccc2o1	11	-1.99
CN(C)c1ccc(NC(=O)C2(N(Cc3ccccc3)C(=O)Cn3nnc4ccccc43)CCCC2)cc1	5	-0.62
O=C(N/C(=N\c1ccc(F)cc1)N1CCN(Cc2cccc(F)c2)CC1)c1ccccc1	2	-0.32
COC(=O)Nc1nc(-c2ccccc2)c(-c2nccc(OCC(F)(F)F)c2C)s1	30	-3.82
O=C(N[C@@H]1CC[C@H]2CCOc3ccccc3C(=O)N3CCN(C4CCC(F)(F)CC4)C[C@H]3C(=O)NC[C@H]1O2)C1CCOCC1	29	-3.41
Cc1nnc(OC2Cc3ccccc3C2)s1	-7	1.07
Cc1ccccc1Cn1cnc2c1c(=O)n(C1CCCCC1)c(=O)n2-c1ccccc1Cl	70	-7.57
Cc1cc(C(=O)Cn2cc(Cl)c(=O)[nH]c2=O)c(Cl)cc1F	-1	0.1
O=C(NCCn1ccnc1)c1[nH]nc(C2CC2)c1Cl	-9	1.61
CC(CCO)C1(CNC(=O)NCC2CCCO2)CCC1 (centres undefined)	-7	1.25
Cc1cccc(CN2CCC[C@@](O)(CN3CCN(CC4CC4)CC3)C2=O)c1	-10	1.1
CCc1ccccc1C(=O)OCc1nccn1C	-3	0.26
CCC(C(=O)Nc1ccc2c(c1)CN(CCc1ccccc1)C(=O)C(C)O2)c1ccccc1 (centres undefined)	-7	0.66
FC(F)(F)c1ccc(N2CCCN(Cc3nc4ccccc4o3)CC2)nc1	-8	0.8
COCCN1CC[C@H](CN(C)c2ccncn2)C1	1	-0.2
C[C@H]1CCN(C(=O)c2cccc3c2CCCN3)[C@@H](C)C1	12	-1.41
